The whole screen tested about 1,500 compounds, of which about 390 (26%) were called active. How the calls were made is not given here. These entries were drawn from the full list. Potency and affinity values are given separately.
Each compound was assayed against Histone-lysine N-methyltransferase NSD2 (Homo sapiens) (UniProt O96028) (assay: blockers of NSD2 H4 peptide methylation – biochemical, AlphaScreen, cherry-picked samples, dose response (AID 1053173;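 further: 0% = neutral control wells and -100% = positive control wells on each plate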)). Conditions: 120 min; series mostly up to 10 µM; activity change, negative = inhibition: at the top concentration.
Histone-lysine N-methyltransferase NSD2 (Homo sapiens), sequence (O96028 whole entry, looked up): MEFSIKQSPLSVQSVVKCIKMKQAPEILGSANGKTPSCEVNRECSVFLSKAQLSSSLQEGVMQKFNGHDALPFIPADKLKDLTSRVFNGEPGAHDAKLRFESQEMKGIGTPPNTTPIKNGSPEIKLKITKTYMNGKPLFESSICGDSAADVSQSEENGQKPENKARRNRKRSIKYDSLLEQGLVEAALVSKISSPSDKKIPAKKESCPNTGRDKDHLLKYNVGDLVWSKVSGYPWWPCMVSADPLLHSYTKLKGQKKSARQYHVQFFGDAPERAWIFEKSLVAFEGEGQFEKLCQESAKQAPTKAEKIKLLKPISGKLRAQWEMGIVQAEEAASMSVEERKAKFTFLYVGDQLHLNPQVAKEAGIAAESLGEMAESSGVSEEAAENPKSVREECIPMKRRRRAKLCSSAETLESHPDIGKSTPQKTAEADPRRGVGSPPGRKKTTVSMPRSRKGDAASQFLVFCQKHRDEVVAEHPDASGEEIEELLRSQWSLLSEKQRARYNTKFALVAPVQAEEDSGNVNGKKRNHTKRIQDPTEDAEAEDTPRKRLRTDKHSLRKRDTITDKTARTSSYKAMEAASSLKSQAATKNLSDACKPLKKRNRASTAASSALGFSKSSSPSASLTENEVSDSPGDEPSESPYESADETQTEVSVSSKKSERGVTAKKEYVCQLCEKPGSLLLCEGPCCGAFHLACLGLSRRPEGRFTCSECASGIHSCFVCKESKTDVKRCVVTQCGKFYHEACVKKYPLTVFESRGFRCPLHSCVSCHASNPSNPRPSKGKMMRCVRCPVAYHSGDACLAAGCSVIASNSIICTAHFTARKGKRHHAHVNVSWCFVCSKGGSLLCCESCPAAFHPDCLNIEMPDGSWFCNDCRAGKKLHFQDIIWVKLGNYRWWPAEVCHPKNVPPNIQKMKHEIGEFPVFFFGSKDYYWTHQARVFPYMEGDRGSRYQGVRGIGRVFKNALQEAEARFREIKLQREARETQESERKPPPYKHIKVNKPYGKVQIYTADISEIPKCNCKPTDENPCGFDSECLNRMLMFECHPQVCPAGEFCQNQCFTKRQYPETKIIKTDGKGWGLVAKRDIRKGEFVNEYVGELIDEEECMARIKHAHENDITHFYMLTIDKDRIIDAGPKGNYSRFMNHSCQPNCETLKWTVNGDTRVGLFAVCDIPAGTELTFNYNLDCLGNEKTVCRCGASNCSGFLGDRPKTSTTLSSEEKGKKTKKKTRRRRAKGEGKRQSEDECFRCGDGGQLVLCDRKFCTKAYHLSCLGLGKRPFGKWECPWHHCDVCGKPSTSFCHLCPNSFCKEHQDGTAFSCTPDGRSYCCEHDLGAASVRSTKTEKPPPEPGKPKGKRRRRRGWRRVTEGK

Activity change, negative = inhibition, inactive:
O=C1NC2=C(CCc3ccccc32)C(c2ccccc2)N1 (stereo not given) 6.24%
Cc1cccn2c(=O)c3cc(C(=O)NCCCn4ccnc4)n(C)c3nc12 1.31%
CCOc1cc(C(=O)NCC(=O)N2CCC3(CC2)NCCc2[nH]cnc23)cc(OCC)c1OCC -3.91%
O=[N+]([O-])c1ccc(N/N=C/c2cccs2)nc1 5.01%
CCOc1ccc(N)cc1OC -2.03%
CCN(CC)CCNC(=O)c1cccc(NC(=O)C(=O)c2cc(Br)ccc2NC(C)=O)c1 -7.78%
O=C(/C=C/c1ccc(Cl)cc1Cl)NCc1ccco1 -1.67%
CC1Cc2ccccc2N1C(=O)COc1cccc(-n2cnnn2)c1 (stereo not given) -1.63%
COc1ccc(CNC(=O)CN(c2ccc(C)cc2)S(=O)(=O)c2c(C)noc2C)cc1 1.5%
Cc1cc(F)c(F)c(C(=O)N2C(C)CCCC2C)c1Cl (stereo not given) 2.63%
CC1(C)Cc2cccc(OCC(=O)O)c2O1 6.66%
Cc1cc(=O)n(-c2ccc3ccccc3n2)[nH]1 -0.761%
COc1ccc2nc(NC(=O)CS(=O)(=O)c3ccc(C)cc3)sc2c1 2.31%
COc1ccc(N2C(=O)C3C(C2=O)C(C(=O)c2ccc(Cl)cc2)N2CCCC32)cc1 (stereo not given) -2.69%
COc1ccc(CCCc2n[nH]c(=S)n2C)cc1C 0.479%
CCOc1ccc(NC(=O)CSc2nnc(C34CC5CC(CC(C5)C3)C4)n2C)cc1 -1.31%
CCN(CC)CCNC(=O)CN1C(=O)COc2ccc(S(=O)(=O)N3CCOCC3)cc21 -0.09%
Cc1ccc(Cl)cc1N1CCN(C(=O)c2ccc3nc[nH]c3c2)CC1 -3.39%
CCOc1ccc(NC(=O)CSc2nc3ccccc3c(=O)n2CCCC(=O)N2CCCC2)cc1 2.25%
O=C(O)CN1C(=O)/C(=C/c2ccc(SCc3ccccc3)o2)SC1=S -15.1%
O=C1Cc2ccccc2C(=O)N1c1ccccc1 -4.05%
Clc1ccc(C2=CSC3=Nc4cccc5cccc(c45)N23)cc1 -5.57%
CN1/C(=N\O)c2cccc3cccc1c23 -5.13%
Cc1nn(CC(=O)Nc2nnc(C(C)C)s2)c(=O)c2ccccc12 -0.421%
Cc1cccc(Nc2nnc(-c3ccc(N4CCOCC4)c([N+](=O)[O-])c3)c3ccccc23)c1 -5.02%
CC(C)(C)c1[nH]nc2c1C(c1ccoc1)C(C#N)=C(N)O2 (stereo not given) -2.96%
Fc1ccc(CNc2nc(-c3cccnc3)nc3ccccc23)cc1 -0.605%
COC1=CC(=O)C(OC)=C(OC)C1=O -6.67%
N#CCC(=O)c1sccc1-n1cccc1 -6.36%
CNC(=O)c1ccc(-c2cc(C(F)(F)F)nn2C)s1 -2.74%
Cc1[nH]n(-c2ccccc2)c(=O)c1C(c1ccc(C(=O)O)cc1)c1c(C)[nH]n(-c2ccccc2)c1=O -3.87%
O=C(O)c1ccc2c(c1)C(=O)N(c1cccc(C(=O)/C=C/c3ccccc3)c1)C2=O -5.38%
Cc1ccnc(-n2c(CCN3C(=O)c4ccccc4C3=O)nc3ccccc3c2=O)c1 1.68%
CC1CCCCN1C(=O)CCNC(=O)Cn1cnc2ccccc2c1=O (stereo not given) -0.925%
CCN(CC)C(=O)C1CCCN(Cc2ccc(OC)c(C)c2C)C1 (stereo not given) -1.29%
Cc1cc2nn(-c3cccc4ccccc34)nc2cc1NC(=O)c1cccs1 -2.36%
COc1ccc(-c2nn(-c3ccccc3)cc2C(=O)Nc2ccc(C(=O)O)cc2)cc1 -3.2%
CC(=NO)c1cc(Br)c2cccc3c2c1CC3 -2.86%
Cc1ccc(/C=C2/SC(=O)NC2=S)o1 -13.5%
CC1(C)C2CCC1(C)C(OC(=O)CSc1nc(N)cc(=O)[nH]1)C2 (stereo not given) 0.121%
Cc1c(C(=O)c2no[n+]([O-])c2C(=O)c2cnn(C)c2C)cnn1C -0.643%
COc1ccc(N/C=C2\CCc3ccccc3C2=O)cc1 -8.24%
CCOc1ccc(NC(=O)CN(c2cccc(C(F)(F)F)c2)S(C)(=O)=O)cc1 3.66%
COc1ccc(NC2=CC(c3cccc(OC)c3)N(c3ccc(OC)cc3)C2=O)cc1 (stereo not given) -3.22%
COc1ccc(Nc2oc(COc3ccccc3OC)nc2C#N)cc1 0.344%
c1coc(CNCCCN2CCOCC2)c1 -2.81%
O=C(CN1CCC(C(=O)c2ccc3c(c2)OCCO3)CC1)NCc1ccccc1 -0.843%
COc1cccc(CN(C)C(=O)c2cc(COc3c(F)cccc3F)on2)c1 1.74%
Cc1ccccc1Nc1nc(N)nc(CSc2nnc3sc4ccccc4n23)n1 5.36%
COc1cc2sc(C)nc2c2ccccc12 -0.927%
Cc1ccc(Cn2c(SCC(=O)N3CC(=O)Nc4ccccc43)nc3ccccc3c2=O)cc1 -2.5%
CCN1CCN(c2ncnc3scc(-c4ccc(OC)cc4)c23)CC1 -10.3%
O=C(O)C1CC(c2ccccc2F)=NO1 (stereo not given) -4.43%
Cc1cc(C)cc(-n2c(C)nc3cc(C(=O)O)ccc32)c1 1.21%
O=C(CSc1ccc(Cl)cc1)Nc1cc(-c2nc3ncccc3o2)ccc1Cl -0.517%
COCCCNC1=C(Cl)C(=O)c2ccccc2C1=O -10.6%
CC(C)(C)CN1CCNC(=O)C1CC(=O)N1CCC(C(=O)N2CCOCC2)CC1 (stereo not given) 1.16%
CCOc1ccccc1/C=N/NC(=O)c1nnn(-c2nonc2N)c1CN1CCC(C)CC1 -3.55%
CNc1ccc(Br)cc(C(=O)/C=C/c2cccc(OC)c2OC)c1=O -8.99%
COc1cc(/C=C/c2cccc[n+]2C)ccc1OCC(=O)Nc1ccccc1C -0.922%
CC(C)(C)c1cc(C(=O)N/N=C/c2ccncc2)n[nH]1 -2.87%
CC(=O)c1ccc(NC(=S)Nc2cccc3cnccc23)cc1 -1.63%
COC(=O)c1c(NC(=O)C(C)C)sc(C(=O)N2CCOCC2)c1C -0.343%
COc1ccc(NC(=S)Nc2cccc3cnccc23)cc1 -4.99%
Cc1ccccc1NC(=S)Nc1cccc2cnccc12 -2.75%
CN(C)CCC(=O)N1C/C(=C/c2ccccc2)C(=O)/C(=C\c2ccccc2)C1 -5.71%
Cn1ncc(Cl)c1C(=O)Nc1cc(C(F)(F)F)ccc1F -1.47%
COc1ccc(/C=C2/C(=O)N(c3c(F)c(F)c(F)c(F)c3F)N=C2C)cc1 0.848%
O=C(COc1ccc(S(=O)(=O)N2CCCC2)cc1)Nc1ccc(F)cc1 1.47%
O=C(O)CC(C(=O)O)N1C(=O)/C(=C/c2ccc(-c3nc4ccccc4s3)o2)SC1=S (stereo not given) -6.38%
O=C(O)COc1ccc(/C=C/C(=O)c2ccc3ccccc3c2)cc1 -9.29%
O=C(CNC(=O)c1ccccc1)Oc1ccc([N+](=O)[O-])cc1 -4.16%
C=CCC1CCCCC1=C(C#N)c1ccccc1 (stereo not given) -3.42%
NC1=NC(=Nc2ccc(Br)cc2)c2ccccc21 -5.36%
CC(=O)Nc1ccc(S(=O)(=O)/N=C2/NC(=O)/C(=C\c3ccco3)S2)cc1 -9.65%
Cc1[nH][nH]c(=O)c1C(c1c(C)[nH][nH]c1=O)c1cn(C)c2ccccc12 -2.97%
Cc1[nH][nH]c(=O)c1C(c1ccc(-c2ccc(Cl)c(C(=O)O)c2)o1)c1c(C)[nH][nH]c1=O -7.88%
COc1ccc2c(c1)Cc1sc(NC(=O)c3cccnc3)nc1-2 4.51%
Cc1ccc(N2CN=c3s/c(=C\c4ccccn4)c(=O)n3C2)cc1 -0.608%
COc1ccc(C=C(c2nc3ccccc3s2)c2nc3ccccc3s2)cc1O -9.17%
Cc1c(-c2cccc(Cl)c2)nc2ccccc2c1C(=O)OC/C(O)=C(\C#N)c1nc2ccccc2[nH]1 -3.82%
O=C(NC1CCCc2ccccc21)c1ccccc1OC(F)F (stereo not given) 0.349%
O=C1Nc2ccc(S(=O)(=O)NCc3ccco3)c3cccc1c23 0.667%
COc1ccc(NC2CCCN(C(=O)c3ccccc3N3CCOCC3)C2)cc1OC (stereo not given) -0.733%
Cn1c(NNC(=O)c2c(F)cccc2F)cc(=O)n(C)c1=O 6%
Cc1[nH][nH]c(=O)c1C(c1ccc(-c2ccccc2C(=O)O)o1)c1c(C)[nH][nH]c1=O -9.78%
Nc1nonc1-c1nc2ccccc2n1CC(=O)N/N=C/c1ccc(-c2ccccc2C(=O)O)o1 -10.2%
O=C(CSc1n[nH]c(-c2ccncc2)n1)Nc1ccc(Cl)c(Cl)c1 -5.23%
Cc1nnc(N/N=C\c2ccc(-c3cccc(C(=O)O)c3)o2)n1N 1.17%
Cc1ccc(-c2ccc(/C=N/NC(=O)CN3CCOCC3)o2)cc1[N+](=O)[O-] -0.384%
COc1cc(CC(=O)NCC2COc3ccccc3O2)cc(OC)c1OC (stereo not given) 4.11%
O=C(CCN1CCOCC1)NCC1COc2ccccc2O1 (stereo not given) 4.15%
COc1cc(C(=O)NC2CCCc3ccccc32)cc(OC)c1OC (stereo not given) -3.18%
CN(C)/C=C1\C=C2C(=O)c3ccccc3N2C1=O -11.9%
Cc1c(C)c2cc(Cl)c(O)c(CN(C)C)c2oc1=O -4.88%
Nc1nonc1C(=O)NCCNC(=O)c1ccccc1F 4.89%
O=C(Nc1cccnc1)c1ccc(COc2ccccc2Cl)o1 -3.23%
CNc1ccc(Br)cc(C(=O)/C=C/c2ccc(OC)cc2)c1=O -11.9%
O=C(CCc1nnc(CCCCc2ccccc2)o1)NC1CCCC1 0.963%
Cc1ccc(-n2nc(C(=O)NCc3ccc(C)o3)c3c4ccccc4n(C)c3c2=O)cc1 -0.692%
CC(C)(C#N)NC(=O)C1CCCN1S(=O)(=O)c1ccc2ccccc2c1 (stereo not given) -3.31%
Cc1ccc2cccc(NC3OC(=O)c4ccccc43)c2n1 (stereo not given) -5.91%
COc1cc(C(=O)Nn2c(O)c(C3=c4ccccc4=NC3=O)sc2=S)ccc1O 1.57%
CC(=O)N1CCN(c2ccccc2NC(=O)c2ccc3ccccc3c2)CC1 4.94%
CN1CCN(c2ccc(NC(=O)COc3ccc4ccccc4c3)cc2)CC1 6.91%
COc1c(F)c(F)c(C(=O)Nc2cccc(Cl)c2N2CCOCC2)c(F)c1F -1.41%
Nc1c2c(=O)oc(-c3ccccc3)cc2nn1-c1ccccc1 0.608%
O=C(N/N=C/c1cc2c(cc1[N+](=O)[O-])OCO2)c1ccccn1 1.47%
Cc1ccccc1-c1ocnc1C(=O)Nc1ccccc1NC(=O)c1ccccn1 -3.59%
O=C(Nc1cccc(C(F)(F)F)c1)c1cc(-c2ccco2)on1 -0.125%

Source: PubChem BioAssay AID1053173 (Broad Institute, 2014)
